Source: PubChem (several laboratories)
This is a sample that favours compounds with a hit; in the whole collection about 1.7% have one here.
CCHF vOTU inh-1: CCHFV vOTU protease inhibition | AID 651958 | inhibition, % at 11.5 µM | actives 0.55% (n = 370,000) | Pep-AMC fluorescence; note: 0% = vehicle wells with enzyme and 100% = no enzyme wells
Mtb hypoxia inh: reduces hypoxia-regulated biosensor signal in M. tuberculosis; AID 1159583; actives 0.1% (n = 300,000); fluorescence inhibition, % (no concentration beside the values); M. tuberculosis hypoxia-regulated fluorescent reporter, fluorescence; in the data active = fluorescence inhibition mostly above about 23%, no sharp cut-off; inactive = mostly below about 17%
PfHsp40 rescue: restores yeast growth despite PfHsp40 toxicity; AID 504582; S. cerevisiae expressing PfHsp40, growth rescue, ATP luminescence; growth rescue, % at 12.5 µM; actives 0.68% (n = 340,000); in the data active = growth rescue above about 28%, passing the limit was not always enough;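 note: yeast W303a lacking pdr1 and pdr3 grown in galactose medium; growth measured after three days at 30 °C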
Sa RN4220 lethal: kills Staphylococcus aureus RN4220; S. aureus RN4220 growth, OD600, 16 h; inhibition, % (no concentration beside the values); actives 0.33% (n = 330,000); in the data active = inhibition above about 85%;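 note: plate controls were untreated cells for no effect and reference antibiotic for full effect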
Vc quorum ag: induces V. cholerae light production without autoinducers; activation, % at 18.7 µM; actives 0.16% (n = 350,000); V. cholerae BH1578 lux reporter, luminescence, 6 h; AID 588436; in the data active = activation mostly above about 9.7%, no sharp cut-off
Sa ugtP lethal: kills S. aureus RN4220 lacking UgtP. S. aureus RN4220 ugtP deletion, OD600 growth, 16 h. growth inhibition, % (test concentration not listed). actives 0.54% (n = 330,000). AID 1259309; in the data active = growth inhibition above about 68%;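 note: plate controls were untreated wells for no effect and antibiotic for full effect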
CCHF vOTU inh-2: CCHFV vOTU protease inhibition, confirmation | actives 17% (n = 1,900) | shares compounds with CCHF vOTU inh-1 | Recombinant CCHFV vOTU, Pep-AMC fluorescence | AID 686976 | inhibition, % at 11.5 µM
The depositor's hits bear a star; i = inactive; u = inconclusive; x = no result shown. Cut-off read from the data, not from the text of the source, unless noted: active = inhibition above about 30%; inactive = the rest.

SMILES | CCHF vOTU inh-1 | Mtb hypoxia inh | PfHsp40 rescue | Sa RN4220 lethal | Vc quorum ag | Sa ugtP lethal | CCHF vOTU inh-2
CN1C(=O)C(=Cc2ccc(N3CCOCC3)o2)C(=O)N(C)C1=O | 30* | 23 | -2 | 8 | 0 | 2 | 1
C[n+]1ccccc1/C=C1\Sc2ccccc2N1CCO | 20 | 4 | -2 | 0 | i | 3 | x
CCOc1cccc(CNc2ccc(O)cc2)c1OCc1ccccc1Cl | 44* | 8 | -1 | -13 | 0 | 40 | 3
CSc1ccc(/C=C(\C#N)C(=O)NC2CCCCC2C)cc1 (stereo not given) | 0 | -1 | 0 | -2 | 0 | -25 | x
Cc1c(C(=O)O)cccc1-c1ccc(C=Nn2cnnc2)o1 | x | 6 | x | 5 | x | 7 | x
O=c1oc2ccccc2c(N2CCCC2)c1[N+](=O)[O-] | 31* | 13 | -1 | 4 | 0 | 5 | -15
CC(NC1=CC(=O)c2cccnc2C1=O)C(O)c1ccccc1 (stereo not given) | 101* | x | -2 | x | i | x | 94*
COc1cc(C=NN2CCN(c3ccccc3)CC2)ccc1OC(C)=O | x | 15 | x | 6 | x | 1 | x
CCC(CNc1cc(OC)cc2cccnc12)NC1CCCCC1 (stereo not given) | 110* | 15 | 0 | 0 | -1 | -3 | 102*
C=CC[C@@H](CC(=O)N(CCO)Cc1ccccc1)C(=O)NC[C@H](OC(=O)[C@@H](CC=C)CC(=O)OC(C)(C)C)c1ccccc1 | 37* | -1 | 2 | 0 | -8 | -3 | 11
O=C(CN1CCCCCC1)NN=Cc1ccc(Cl)c(Cl)c1 | x | 3 | x | -4 | x | -1 | x
O=C(CC(=O)Nc1cccc(Cl)c1)NN=Cc1ccccc1 | x | 4 | x | 5 | x | -9 | x
CC1CN(C(C)CO)C(=O)c2cc(NC(=O)Cc3ccccc3)ccc2OC1CN(C)S(=O)(=O)c1ccccc1 (stereo not given) | x | 2 | x | 0 | x | 6 | x
CC12CC(c3ccccc3O1)C(C(=O)OCc1ccccc1)C(=O)N2 (stereo not given) | 38* | 8 | 0 | 7 | 0 | 9 | -3
COC(=O)C1=C(C)N(Cc2cccc(C(F)(F)F)c2)C(=NCc2ccc(C(F)(F)F)cc2)NC1c1ccc(F)cc1 (stereo not given) | 25 | x | x | x | x | x | x
Cc1nnc(N/N=C/c2ccccc2O)n1N | 97* | x | -2 | x | 0 | x | -4
CCCCN(C(=O)CC1CCCCC1)c1c(N)n(CC(C)C)c(=O)[nH]c1=O | 32* | 2 | 0 | 2 | i | 5 | -27
O=C(O)CCc1ccc(-c2ccccc2)n1-c1cccc(C(=O)O)c1 | 9 | 4 | 16 | 2 | -1 | 1 | x
O=C(O)c1cc(N2N=C(C(F)(F)F)/C(=C/C=C/c3ccco3)C2=O)ccc1Cl | 63* | 4 | 112* | 16 | -1 | -2 | 44*
COC(=O)Oc1ccc(/C=C/C(=O)OC(C)C)cc1OC(=O)OC | 12 | 5 | 4 | 5 | 2 | 2 | x
O=[N+]([O-])c1c(Nc2ccccn2)cc(Cl)c2nonc12 | 113* | 16 | 1 | 59 | 0 | 71 | 94*
O=C(NN=Cc1ccc(Cl)cc1)C1CC12CCC2 (stereo not given) | x | 7 | x | 2 | x | -1 | x
CCCc1ccc(Oc2cn[nH]c2-c2ccc(O)c(C)c2O)cc1 | 36* | 13 | 83* | 99* | i | 100* | -9
COc1cc2c(cc1OC)C(=O)N1C3c4cc(Cl)ccc4OCC3C(c3ccccc3)[C@]1(C)C(=O)N2 (stereo not given in full) | x | 9 | x | -6 | x | -9 | x
Cc1onc(-c2ccccc2Cl)c1C(=O)N1CCC(Cc2ccccc2)CC1 | 32* | -2 | u | 5 | -4 | 3 | -23
CN(C)c1ccc(C=c2c3ccccc3n3c2c2c([n+]3C)CCCC2)cc1 | 35* | x | 300* | x | x | x | -1
CC1=C(SCc2ccccc2)C(=O)c2ccccc2C1=O | 104* | -16 | 0 | 12 | 0 | -7 | 87*
CC(C)(C)OC(=O)NC(CO)c1cn(C(Cc2cc3ccccc3[nH]2)C(=O)N2CCN(C(=O)OC(C)(C)C)CC2)nn1 (stereo not given) | x | -3 | x | 0 | x | -4 | x
Cc1cc(C)cc(N(CC(=O)Nc2ccc(C(F)(F)F)cc2)S(=O)(=O)c2c(C)[nH]c(=O)[nH]c2=O)c1 | 33* | -11 | -1 | -4 | 0 | -4 | -13
O=C(CNC(=O)c1ccc2c(c1)OCO2)NN=Cc1cc(Br)ccc1O | x | 2 | x | 8 | x | 0 | x
